Source: PubChem BioAssay (NCI)
About 83,000 compounds went through this panel and 20% of them were active in at least one assay; those are over-represented in the sample as a whole.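 The endpoint reported here, percent growth, reads 100 for growth as untreated, 0 for no net growth and -100 for all cells dead.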 Unmarked numbers belong to inactive results. Activity calls are given as the source filed them. The calls were made as follows: active = growth percent below 10; inactive = the rest.

What was measured:
Test in all cases: NCI-60 one-dose screen, 48 h (100 = growth as untreated, 0 = no growth, -100 = all killed)
Details in all cases: 10 µM unless noted
[1] = system: NCI-H23 lung
[2] = system: NCI-H226 lung
[3] = system: NCI-H322M lung
[4] = system: HOP-62 NSCLC
[5] = system: NCI-H460 lung
[6] = system: HOP-92 NSCLC
[7] = system: NCI-H522 lung
[8] = system: A549/ATCC NSCLC
[9] = system: 786-0 renal
[10] = system: COLO 205 colon
[11] = system: DU-145 prostate
[12] = system: MALME-3M melanoma
[13] = system: MDA-MB-231 breast
[14] = system: RXF 393 renal
[15] = system: SF-268 CNS
[16] = system: SF-295 CNS
[17] = system: SF-539 CNS
[18] = system: UACC-257 melanoma
[19] = system: M14 melanoma
[20] = system: K-562 leukemia

CN(C)C(=O)c1cc2cnc(Nc3ccc(-c4csc5c(=O)cc(N6CCNCC6)oc45)cc3)nc2n1C1CCCC1
growth [1]: 0.906% (active) | growth [2]: 16.1% | growth [3]: 23% | growth [4]: 21.4% | growth [5]: 7.5% (active) | growth [6]: 31.3% | growth [7]: 46.5% | growth [8]: 2.05% (active) | growth [9]: 7.89% (active) | growth [10]: 11% | growth [11]: 29.9% | growth [12]: 60.2% | growth [13]: 9.91% (active) | growth [14]: -78.6% (active) | growth [15]: 19.2% | growth [16]: 15.2% | growth [17]: -33% (active) | growth [18]: 64.4% | growth [19]: 27.1%

Cc1ccc(S(=O)(=O)N(CCc2ccc(Cl)cc2)S(=O)(=O)c2ccc(C)cc2)cc1
growth [1]: 90.9% | growth [2]: 75.2% | growth [3]: 93.1% | growth [4]: 103% | growth [5]: 101% | growth [6]: 88.1% | growth [7]: 77.4% | growth [8]: 88.3% | growth [9]: 94.4% | growth [10]: 111% | growth [11]: 105% | growth [20]: 70% | growth [12]: 93% | growth [13]: 108% | growth [15]: 99.8% | growth [17]: 96.8% | growth [18]: 92.4% | growth [19]: 106%

CN1Cc2c(cc(CN3CCCCC3)n2C)C(c2ccc(Br)cc2)C1 (centres undefined)
growth [1]: 84.6% | growth [2]: 90.7% | growth [3]: 91.5% | growth [4]: 91.1% | growth [5]: 96.9% | growth [6]: 53.9% | growth [7]: 90.5% | growth [8]: 93.8% | growth [9]: 66.5% | growth [10]: 83.1% | growth [11]: 96.5% | growth [20]: 34.9% | growth [12]: 22.8% | growth [14]: 74.8% | growth [15]: 92.6% | growth [16]: 81.3% | growth [17]: 76.1% | growth [18]: 13.4% | growth [19]: 14.1%

COc1ccc2nc(NC(=O)c3cccnc3Nc3cc(OC)c(OC)c(OC)c3)sc2c1
growth [1]: 22.6% | growth [2]: 10.9% | growth [3]: -54.3% (active) | growth [4]: 16.7% | growth [5]: 0.16% (active) | growth [6]: -64.6% (active) | growth [7]: 13.3% | growth [8]: -32.2% (active) | growth [9]: -66.9% (active) | growth [10]: 123% | growth [11]: -56.1% (active) | growth [20]: 15.7% | growth [13]: -9.82% (active) | growth [14]: -39.2% (active) | growth [15]: -73.1% (active) | growth [16]: 54.2% | growth [17]: -57.1% (active) | growth [18]: 49.9% | growth [19]: 48.4%

O=C(Nc1cccc2c1C(=O)c1cccc(Nc3cccc4c3C(=O)c3cccc(NC(=O)c5ccccc5)c3C4=O)c1C2=O)c1ccccc1
growth [1]: 108% | growth [2]: 102% | growth [3]: 112% | growth [4]: 104% | growth [5]: 113% | growth [6]: 90.7% | growth [7]: 112% | growth [8]: 90.1% | growth [9]: 117% | growth [10]: 117% | growth [11]: 120% | growth [20]: 116% | growth [12]: 120% | growth [14]: 120% | growth [15]: 110% | growth [16]: 100% | growth [17]: 109% | growth [18]: 103% | growth [19]: 104%

CCN(CC)c1ccc(CNc2cc(C)nc3ccc(OC)cc23)cc1
growth [1]: 21.2% | growth [2]: 75.8% | growth [3]: -5.55% (active) | growth [4]: 102% | growth [5]: -39.4% (active) | growth [6]: 20.7% | growth [7]: 24.6% | growth [8]: 70.2% | growth [9]: 73.7% | growth [10]: -75.2% (active) | growth [11]: 58.7% | growth [20]: -35.6% (active) | growth [12]: -77.5% (active) | growth [14]: 77% | growth [15]: 72.7% | growth [16]: 16.5% | growth [17]: 76% | growth [18]: 18.7% | growth [19]: 48.8%

N=S(=O)(NC(=O)c1ccc(Cl)cc1Cl)c1ccc(Br)s1 (centres undefined)
growth [1]: 102% | growth [2]: 94.5% | growth [3]: 118% | growth [4]: 91% | growth [5]: 85.8% | growth [6]: 86.9% | growth [7]: 103% | growth [8]: 80.7% | growth [9]: 89.9% | growth [10]: 107% | growth [11]: 105% | growth [20]: 107% | growth [13]: 98.2% | growth [14]: 91.7% | growth [15]: 99.8% | growth [16]: 89.6% | growth [17]: 91.7% | growth [18]: 98.2% | growth [19]: 99.8%

CCN(CC)CCCNc1cccc2c(SCc3ccccc3)ccnc12
growth [1]: 69.3% | growth [2]: 89.8% | growth [3]: 41.6% | growth [4]: 94.8% | growth [5]: 72% | growth [6]: 26.2% | growth [7]: 52% | growth [8]: 63.7% | growth [9]: 72.7% | growth [10]: 106% | growth [11]: -22.8% (active) | growth [20]: -63% (active) | growth [12]: -84.3% (active) | growth [14]: 88.4% | growth [15]: 23.9% | growth [16]: 61% | growth [17]: 81.4% | growth [18]: 88.1% | growth [19]: -47.4% (active)

Cc1cccc(NC(=O)c2sc3nc4c(cc3c2N)C(=O)CCC4)c1
growth [1]: 53.1% | growth [2]: 56.6% | growth [3]: 37.2% | growth [4]: 42.9% | growth [5]: 6.09% (active) | growth [6]: 64.5% | growth [7]: 11.7% | growth [8]: 31.4% | growth [9]: 31.3% | growth [10]: 3% (active) | growth [11]: 9.01% (active) | growth [20]: 18.8% | growth [13]: 36.6% | growth [14]: 22.7% | growth [15]: 64.8% | growth [16]: 20.6% | growth [17]: -27.7% (active) | growth [18]: 76.3% | growth [19]: 21.8%

O=C1C=CC(Nc2ccccc2[N+](=O)[O-])C1Nc1ccccc1[N+](=O)[O-] (centres undefined)
growth [1]: 6.85% (active) | growth [2]: -41.7% (active) | growth [3]: 79.1% | growth [4]: 90.9% | growth [5]: 59% | growth [6]: -56.5% (active) | growth [7]: -90.1% (active) | growth [8]: 92.2% | growth [9]: -76.7% (active) | growth [10]: -79.2% (active) | growth [11]: -69.1% (active) | growth [20]: 5.11% (active) | growth [12]: -89.7% (active) | growth [14]: -96.4% (active) | growth [15]: 75.8% | growth [16]: 67.5% | growth [17]: -93.6% (active) | growth [18]: 28.7% | growth [19]: -68.9% (active)

COC(=O)[C@H](C(C)C)n1c(=O)c2cc(OC)c(OC)cc2c2cnc3[nH]ccc3c21
growth [1]: 62.1% | growth [2]: 46.4% | growth [3]: 48.5% | growth [4]: 45.8% | growth [5]: 41.2% | growth [6]: 13.7% | growth [7]: 62.8% | growth [8]: 40.7% | growth [9]: 52.9% | growth [10]: 57.5% | growth [11]: 51.4% | growth [12]: 85.1% | growth [13]: 48% | growth [14]: -0.674% (active) | growth [15]: 45.6% | growth [16]: 25.2% | growth [17]: 9.26% (active) | growth [18]: 78.7% | growth [19]: 76.1%

COc1cc2cc(COc3nccc(-c4ccc(Cl)cc4)n3)c(=O)[nH]c2cc1OC
growth [1]: 88.5% | growth [2]: 89.1% | growth [3]: 79.6% | growth [4]: 88.2% | growth [5]: 86.2% | growth [6]: 69.9% | growth [7]: 108% | growth [8]: 67.5% | growth [9]: 80.9% | growth [10]: 44.3% | growth [11]: 81.4% | growth [12]: 45.7% | growth [13]: 55.1% | growth [14]: 61.9% | growth [15]: 80.1% | growth [16]: 97.6% | growth [17]: 67.9% | growth [18]: 98% | growth [19]: -27.4% (active)

CCCCN(CC)CCCCCCCCCCN1CCCc2cc(OC)ccc21
growth [1]: 13.2% | growth [2]: 103% | growth [3]: 54.2% | growth [4]: 106% | growth [5]: 28.5% | growth [6]: 31.8% | growth [7]: 38.8% | growth [8]: 91% | growth [9]: 60.4% | growth [10]: 83.4% | growth [11]: 48.5% | growth [20]: -38.7% (active) | growth [12]: -28.6% (active) | growth [14]: 92.7% | growth [15]: 49.7% | growth [16]: 43.5% | growth [17]: 93.1% | growth [18]: 103% | growth [19]: 88.2%

COc1ccc2[nH]c(=O)c(/C=C/C(=O)c3ccc(Nc4nccc(-c5ccc6ccccc6c5)n4)cc3)cc2c1
growth [1]: 104% | growth [2]: 96.6% | growth [3]: 97.7% | growth [4]: 102% | growth [5]: 102% | growth [6]: 81.8% | growth [7]: 99.5% | growth [8]: 97.3% | growth [9]: 93.5% | growth [10]: 104% | growth [11]: 99.9% | growth [12]: 101% | growth [13]: 96.2% | growth [14]: 102% | growth [15]: 94.9% | growth [16]: 101% | growth [17]: 101% | growth [18]: 95.2% | growth [19]: 101%

CCN(CC)CC(C)(C)C(=O)/C=C/c1ccccc1
growth [1]: 62.1% | growth [2]: 63.5% | growth [3]: 67.7% | growth [4]: 90.6% | growth [5]: 32.3% | growth [6]: 34.7% | growth [7]: 60.6% | growth [8]: 80.3% | growth [9]: 60% | growth [10]: 53.4% | growth [11]: 8.96% (active) | growth [20]: 6.77% (active) | growth [12]: 37.4% | growth [14]: 30.3% | growth [15]: 91.3% | growth [16]: 87.6% | growth [17]: 28.8% | growth [18]: 65.9% | growth [19]: 31.9%
